Results filed as inconclusive are left out. Activity calls are given as the source filed them. Rule for the calls, unless noted: active = hit-call score of the fitted dose curve at least 0.9, where 1 is the maximum; inactive = score below 0.9.
Key:
[1] = ATG_TAL_CIS: Attagene CIS-FACTORIAL HepG2 Assay for human TAL Basal Promoter (AID 2282966); details: HepG2 Attagene cis-factorial TAL promoter reporter; actives raise or lower the signal;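 note: background control endpoint measuring basal TAL promoter reporter mRNA not a specific factor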
Outline: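 Readout: reporter mRNA, fluorescence by CE. System: HepG2, transient multi-reporter transfection, endogenous TF activity. Exposure: 24 h. Analysis: bidirectional, DMSO-normalized; background control.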

[2] = ATG_TGFb_CIS: Attagene CIS-FACTORIAL HepG2 Assay for human Transforming Growth Factor (TGF) (AID 2282967); details: HepG2 Attagene CIS TGFb reporter, mRNA transcription; actives raise or lower the signal
Outline: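 Readout: fluorescently labeled reporter cDNA fragments resolved by capillary electrophoresis after RT-PCR. Transfected HepG2 cells dosed for 24 h; endogenous TF activity at TGFB1-linked cis element; gain or loss fitted relative to DMSO.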

[3] = ATG_VDRE_CIS: Attagene CIS-FACTORIAL HepG2 Assay for human Vitamin D Receptor Element (VDRE) (AID 2282968); details: HepG2 VDRE cis-reporter transcription, actives raise or lower the signal
Outline: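 Transiently transfected HepG2 cells carrying cis-regulated reporter transcription units were exposed for 24 h. Reporter mRNA was measured by RT-PCR with fluorescent labelling and capillary electrophoresis, and fitted in both directions against DMSO.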

[4] = biological target: X-box-binding protein 1 (Homo sapiens) (UniProt P17861); experiment: ATG_Xbp1_CIS: Attagene CIS-FACTORIAL HepG2 Assay for human X-box Binding Protein 1 (XBP1) (AID 2282972); details: HepG2 XBP1 cis-element reporter, Attagene multiplex; actives raise or lower the signal
Outline: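 HepG2, transient MRTU transfection (cis-promoter driven), 24 h compound exposure. Total RNA → oligo(dT) RT → PCR → 6-FAM labeling → HpaI cut → CE. Bidirectional fit vs DMSO.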

[5] = ATG_M_19_TRANS: Attagene TRANS-FACTORIAL HepG2 Assay for M19 Transcription Factor (Internal Marker) (AID 2282974; active = hit-call score of the fitted dose curve at least 0.9, where 1 is the maximum); details: HepG2 Attagene TRANS-FACTORIAL M19 internal marker reporter
Outline: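 Fluorescence of 6-FAM-labelled reporter cDNA fragments, separated by capillary electrophoresis, served as the readout. These derived from HepG2 cells carrying transfected GAL4-UAS reporter units after 24 h dosing, with DMSO as negative control.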

[6] = biological target: Glucocorticoid receptor (Homo sapiens) (UniProt P04150); experiment: ATG_GR_TRANS: Attagene TRANS-FACTORIAL HepG2 Assay for human Glucocorticoid Receptor (GR) (AID 2282978; active = hit-call score of the fitted dose curve at least 0.9, where 1 is the maximum;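 note: activators score as hits since higher reporter transcript over DMSO is fitted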); details: HepG2 Attagene TRANS GR reporter, mRNA transcription
Outline: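 Fluorescent capillary-electrophoresis quantitation of reporter mRNA is the readout, taken 24 h after dosing human HepG2 cells carrying transiently transfected GAL4-UAS reporter units activated by chimeric NR-GAL4 fusions; activity scored as induction over DMSO.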

[7] = biological target: Bile acid receptor (Homo sapiens) (UniProt Q96RI1); experiment: ATG_FXR_TRANS: Attagene TRANS-FACTORIAL HepG2 Assay for Farnesoid X Receptor (FXR) (AID 2282979; active = hit-call score of the fitted dose curve at least 0.9, where 1 is the maximum;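 note: hits raise reporter mRNA above DMSO so AC50 marks FXR activation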); details: HepG2 Attagene TRANS FXR-GAL4 reporter transcription
Outline: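 Chimeric FXR-GAL4 activity in transiently transfected human HepG2 liver cells is scored as induction of reporter mRNA after 24 h of dosing. Detection uses RT-PCR with fluorescent labelling and capillary electrophoresis, with DMSO serving as baseline.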

[8] = biological target: Hepatocyte nuclear factor 4-alpha (Homo sapiens) (UniProt P41235); experiment: ATG_HNF4a_TRANS: Attagene TRANS-FACTORIAL HepG2 Assay for human Hepatocyte Nuclear Factor 4 alpha (HNF4a) (AID 2282982; active = hit-call score of the fitted dose curve at least 0.9, where 1 is the maximum); details: HepG2 HNF4a transactivation reporter, mRNA readout
Outline: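 HepG2 cells transiently transfected with HNF4a-Gal4 chimera and GAL4-UAS reporter units, dosed for 24 h. Reporter mRNA measured by RT-PCR, fluorescent primer extension and capillary electrophoresis; gain-of-signal fitted relative to DMSO.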

[9] = ATG_M_06_TRANS: Attagene TRANS-FACTORIAL HepG2 Assay for M06 Transcription Factor (Internal Marker) (AID 2282983; active = hit-call score of the fitted dose curve at least 0.9, where 1 is the maximum); details: HepG2 Attagene TRANS M06 internal marker reporter
Outline: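 Measured by capillary electrophoresis of fluorescently labelled RT-PCR products, this endpoint reflects reporter mRNA in HepG2 cells harbouring exogenous NR-GAL4 reporter constructs after 24 h exposure, with DMSO as baseline.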

[10] = biological target: Nuclear receptor subfamily 4 group A member 2 (Homo sapiens) (UniProt P43354); experiment: ATG_NURR1_TRANS: Attagene TRANS-FACTORIAL HepG2 Assay for human Nuclear Receptor Related Protein 1 (NURR1) (AID 2282985; active = hit-call score of the fitted dose curve at least 0.9, where 1 is the maximum); details: HepG2 Attagene TRANS reporter, mRNA readout
Outline: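 HepG2 cells transiently transfected with NURR1-Gal4 chimera and GAL4-UAS reporter units; after 24 hr compound exposure, reporter mRNA quantified by RT-PCR and capillary electrophoresis; gain of signal fitted against DMSO.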

[11] = biological target: Transcriptional activator Myb (Homo sapiens) (UniProt P10242); experiment: ATG_Myb_CIS: Attagene CIS-FACTORIAL HepG2 Assay for human Myeloblastosis (Myb) Proto-Oncogene Transcription Factor (AID 2282986); details: HepG2 Attagene CIS-FACTORIAL Myb reporter transcription; actives raise or lower the signal
Outline: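 Reporter transcript levels, quantified by fluorescent RT-PCR and capillary electrophoresis, serve as the read-out. Transfected HepG2 cells carrying cis-promoter reporter units are dosed for 24 hours, and curves are fitted bidirectionally against DMSO controls.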

[12] = biological target: Nuclear respiratory factor 1 (Homo sapiens) (UniProt Q16656); experiment: ATG_NRF1_CIS: Attagene CIS-FACTORIAL HepG2 Assay for human Nuclear Respiratory Factor 1 (NRF1) Orphan Gene (AID 2282987); details: HepG2 NRF1 cis-element reporter, Attagene multiplex; actives raise or lower the signal
Outline: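 Multiplexed cis-reporter assay, HepG2 cells, 24 h treatment. Total RNA → oligo(dT) RT → PCR with reporter-specific primers → 6-FAM primer extension → HpaI cut → CE. Bidirectional fit vs DMSO.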

[13] = biological target: Nuclear receptor subfamily 1 group I member 3 (Homo sapiens) (UniProt Q14994); experiment: ATG_CAR_TRANS: Attagene TRANS-FACTORIAL HepG2 Assay for human Constitutive Androstane Receptor (CAR) (AID 2282969; active = hit-call score of the fitted dose curve at least 0.9, where 1 is the maximum;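 note: activators raise reporter mRNA above DMSO so AC50 marks induction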); details: HepG2 Attagene TRANS-FACTORIAL CAR reporter
Outline: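 HepG2 cells transiently transfected with GAL4-UAS reporter units; TRANS format reads activity of exogenous chimeric NR-Gal4 protein. After 24 h dosing, reporter mRNA quantified by RT-PCR, 6-FAM labelling and capillary electrophoresis; gain of signal fitted against DMSO.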

[14] = ATG_M_32_TRANS: Attagene TRANS-FACTORIAL HepG2 Assay for M32 Transcription Factor (Internal Marker) (AID 2282984; active = hit-call score of the fitted dose curve at least 0.9, where 1 is the maximum); details: HepG2 Attagene TRANS M32 internal marker reporter
Outline: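 HepG2 cells transiently transfected with GAL4-UAS reporter units, dosed for 24 hours. Reporter mRNA quantified by RT-PCR, 6-FAM labelling, HpaI digestion and capillary electrophoresis; internal-marker signal fitted upward relative to DMSO.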

[15] = biological target: Estrogen receptor (Homo sapiens) (UniProt P03372); experiment: ATG_ERa_TRANS: Attagene TRANS-FACTORIAL HepG2 Assay for human Estrogen Receptor alpha (ERa) (AID 2282970; active = hit-call score of the fitted dose curve at least 0.9, where 1 is the maximum); details: HepG2 Attagene TRANS ERa GAL4 reporter, mRNA
Outline: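 Transactivation via ERa-Gal4 chimera in HepG2; 24 hour incubation; reporter mRNA detected by fluorescence RT-PCR and capillary electrophoresis.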

[16] = ATG_GAL4_TRANS: Attagene TRANS-FACTORIAL HepG2 Assay for GAL4 (Internal Marker) (AID 2282976; active = hit-call score of the fitted dose curve at least 0.9, where 1 is the maximum); details: HepG2 Attagene TRANS GAL4 internal marker reporter
Outline: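 Fluorescence from capillary electrophoresis of labelled RT-PCR products quantifies reporter mRNA induction after 24 h dosing of HepG2 cells carrying transfected GAL4-UAS reporter transcription units. Vehicle DMSO serves as baseline.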

[17] = biological target: Oxysterols receptor LXR-alpha (Homo sapiens) (UniProt Q13133); experiment: ATG_LXRa_TRANS: Attagene TRANS-FACTORIAL HepG2 Assay for human Liver X Receptor alpha (LXRa) (AID 2282980; active = hit-call score of the fitted dose curve at least 0.9, where 1 is the maximum); details: HepG2 Attagene TRANS reporter, LXRa transactivation
Outline: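 Transient HepG2 transfectants, 24 h dosing, RT-PCR/CE mRNA reporter quantitation; gain-of-signal vs DMSO.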

[18] = biological target: Steroid hormone receptor ERR1 (Homo sapiens) (UniProt P11474); experiment: ATG_ERRa_TRANS: Attagene TRANS-FACTORIAL HepG2 Assay for human Estrogen-Related Receptor alpha (ERRa) (AID 2282971; active = hit-call score of the fitted dose curve at least 0.9, where 1 is the maximum); details: HepG2 Attagene TRANS reporter, ERRa transactivation
Outline: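 HepG2 cells were transiently transfected with multiple GAL4-UAS reporter units, then dosed with compound for 24 h. Total RNA was reverse-transcribed, reporter cDNA PCR-amplified and fluorescently labelled, and fragments resolved by capillary electrophoresis; induction was compared with DMSO.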

[19] = biological target: Estrogen-related receptor gamma (Homo sapiens) (UniProt P62508); experiment: ATG_ERRg_TRANS: Attagene TRANS-FACTORIAL HepG2 Assay for human Estrogen-Related Receptor gamma (ERRg) (AID 2282977; active = hit-call score of the fitted dose curve at least 0.9, where 1 is the maximum;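 note: hits increase reporter signal over DMSO so potencies reflect activators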); details: HepG2 Attagene TRANS reporter, ERRg transactivation
Outline: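 Transfect HepG2 with multiple GAL4-UAS reporter transcription units; dose chemicals 24 h; isolate RNA, reverse-transcribe with oligo(dT), PCR-amplify, label with 6-FAM, digest with HpaI; size fragments by capillary electrophoresis. DMSO serves as negative control.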

Measured: AC50

Chain of Nuclear receptor subfamily 4 group A member 2 (Homo sapiens) (P43354 whole entry, looked up, the tested form may be a part): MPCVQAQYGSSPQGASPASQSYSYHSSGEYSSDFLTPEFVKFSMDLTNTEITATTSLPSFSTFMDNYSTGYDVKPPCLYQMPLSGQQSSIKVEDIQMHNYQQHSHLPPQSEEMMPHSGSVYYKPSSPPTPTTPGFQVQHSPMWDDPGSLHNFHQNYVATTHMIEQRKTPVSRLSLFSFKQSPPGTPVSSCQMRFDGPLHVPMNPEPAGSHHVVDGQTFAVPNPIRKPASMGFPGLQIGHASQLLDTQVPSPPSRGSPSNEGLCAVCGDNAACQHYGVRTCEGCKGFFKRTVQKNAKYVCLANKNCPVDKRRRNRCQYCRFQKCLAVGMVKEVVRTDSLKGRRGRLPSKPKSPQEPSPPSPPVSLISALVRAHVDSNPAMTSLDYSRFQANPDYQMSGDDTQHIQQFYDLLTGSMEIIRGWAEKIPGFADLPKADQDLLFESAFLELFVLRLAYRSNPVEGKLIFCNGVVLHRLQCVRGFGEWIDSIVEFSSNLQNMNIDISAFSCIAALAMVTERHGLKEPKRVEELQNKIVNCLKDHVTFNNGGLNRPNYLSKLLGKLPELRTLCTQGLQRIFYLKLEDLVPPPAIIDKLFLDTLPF
Chain of Glucocorticoid receptor (Homo sapiens) (P04150 whole entry, looked up, the tested form may be a part): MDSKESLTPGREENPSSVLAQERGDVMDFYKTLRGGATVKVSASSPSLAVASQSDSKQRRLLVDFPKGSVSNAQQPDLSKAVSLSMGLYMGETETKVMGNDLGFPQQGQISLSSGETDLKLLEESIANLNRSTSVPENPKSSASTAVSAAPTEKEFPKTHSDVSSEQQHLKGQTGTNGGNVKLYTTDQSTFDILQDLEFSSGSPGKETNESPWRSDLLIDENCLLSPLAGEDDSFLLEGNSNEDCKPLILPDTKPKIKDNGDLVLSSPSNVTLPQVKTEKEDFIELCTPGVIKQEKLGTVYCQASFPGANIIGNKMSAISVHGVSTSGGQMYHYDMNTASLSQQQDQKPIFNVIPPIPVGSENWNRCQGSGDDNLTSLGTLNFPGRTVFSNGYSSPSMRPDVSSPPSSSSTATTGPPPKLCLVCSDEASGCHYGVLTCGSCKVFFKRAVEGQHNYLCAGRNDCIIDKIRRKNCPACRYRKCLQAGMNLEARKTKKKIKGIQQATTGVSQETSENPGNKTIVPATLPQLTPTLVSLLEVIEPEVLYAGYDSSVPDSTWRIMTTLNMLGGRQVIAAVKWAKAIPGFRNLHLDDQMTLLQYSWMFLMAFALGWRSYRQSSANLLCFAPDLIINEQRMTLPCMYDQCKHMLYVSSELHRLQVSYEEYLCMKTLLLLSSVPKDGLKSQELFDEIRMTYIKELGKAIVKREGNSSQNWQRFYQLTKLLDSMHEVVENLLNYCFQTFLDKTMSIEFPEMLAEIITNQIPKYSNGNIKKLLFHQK
Chain of Oxysterols receptor LXR-alpha (Homo sapiens) (Q13133 whole entry, looked up): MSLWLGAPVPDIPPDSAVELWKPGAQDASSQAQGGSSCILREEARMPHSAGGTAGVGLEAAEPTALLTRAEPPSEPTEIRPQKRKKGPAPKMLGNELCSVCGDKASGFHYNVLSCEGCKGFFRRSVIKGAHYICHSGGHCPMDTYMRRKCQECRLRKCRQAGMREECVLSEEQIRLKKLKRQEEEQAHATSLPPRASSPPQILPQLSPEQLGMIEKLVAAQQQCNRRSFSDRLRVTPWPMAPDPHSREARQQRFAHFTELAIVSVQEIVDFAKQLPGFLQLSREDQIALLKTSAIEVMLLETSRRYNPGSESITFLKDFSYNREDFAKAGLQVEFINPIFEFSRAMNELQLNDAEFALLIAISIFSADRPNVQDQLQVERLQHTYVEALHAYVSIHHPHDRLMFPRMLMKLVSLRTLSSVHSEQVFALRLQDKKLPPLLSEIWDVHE
Chain of X-box-binding protein 1 (Homo sapiens) (P17861 whole entry, looked up): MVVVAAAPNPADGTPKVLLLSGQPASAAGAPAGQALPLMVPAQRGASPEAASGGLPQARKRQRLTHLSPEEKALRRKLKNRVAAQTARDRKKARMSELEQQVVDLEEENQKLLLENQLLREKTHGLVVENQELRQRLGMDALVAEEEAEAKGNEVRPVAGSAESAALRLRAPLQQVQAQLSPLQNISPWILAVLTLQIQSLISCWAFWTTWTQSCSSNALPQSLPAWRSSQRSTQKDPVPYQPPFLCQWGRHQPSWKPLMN
Chain of Transcriptional activator Myb (Homo sapiens) (P10242 whole entry, looked up): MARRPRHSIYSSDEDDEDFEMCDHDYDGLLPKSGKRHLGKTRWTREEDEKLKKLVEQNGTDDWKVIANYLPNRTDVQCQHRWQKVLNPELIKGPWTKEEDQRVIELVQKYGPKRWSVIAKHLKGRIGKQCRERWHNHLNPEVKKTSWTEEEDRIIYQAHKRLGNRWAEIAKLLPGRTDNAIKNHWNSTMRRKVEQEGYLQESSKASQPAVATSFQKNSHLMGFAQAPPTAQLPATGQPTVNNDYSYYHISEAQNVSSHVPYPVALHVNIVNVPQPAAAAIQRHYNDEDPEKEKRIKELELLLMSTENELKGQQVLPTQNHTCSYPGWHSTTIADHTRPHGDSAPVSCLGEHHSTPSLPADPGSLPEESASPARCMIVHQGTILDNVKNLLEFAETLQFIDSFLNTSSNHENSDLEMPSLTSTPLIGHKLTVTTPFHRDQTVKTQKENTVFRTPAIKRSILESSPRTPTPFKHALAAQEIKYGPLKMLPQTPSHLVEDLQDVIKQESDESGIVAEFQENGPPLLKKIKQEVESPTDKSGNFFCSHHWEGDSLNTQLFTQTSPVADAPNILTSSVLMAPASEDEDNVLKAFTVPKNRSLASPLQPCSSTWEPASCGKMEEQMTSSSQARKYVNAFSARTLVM
Chain of Nuclear receptor subfamily 1 group I member 3 (Homo sapiens) (Q14994 whole entry, looked up, the tested form may be a part): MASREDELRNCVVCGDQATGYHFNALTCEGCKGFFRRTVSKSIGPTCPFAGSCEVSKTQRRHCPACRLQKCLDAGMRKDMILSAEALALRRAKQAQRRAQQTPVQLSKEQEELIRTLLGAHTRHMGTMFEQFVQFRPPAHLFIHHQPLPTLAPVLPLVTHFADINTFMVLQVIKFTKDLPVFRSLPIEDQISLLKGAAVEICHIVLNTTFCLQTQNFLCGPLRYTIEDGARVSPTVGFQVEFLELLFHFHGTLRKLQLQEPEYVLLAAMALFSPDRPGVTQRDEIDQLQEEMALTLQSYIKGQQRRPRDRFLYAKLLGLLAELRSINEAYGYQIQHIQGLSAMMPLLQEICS
Chain of Hepatocyte nuclear factor 4-alpha (Homo sapiens) (P41235 whole entry, looked up, the tested form may be a part): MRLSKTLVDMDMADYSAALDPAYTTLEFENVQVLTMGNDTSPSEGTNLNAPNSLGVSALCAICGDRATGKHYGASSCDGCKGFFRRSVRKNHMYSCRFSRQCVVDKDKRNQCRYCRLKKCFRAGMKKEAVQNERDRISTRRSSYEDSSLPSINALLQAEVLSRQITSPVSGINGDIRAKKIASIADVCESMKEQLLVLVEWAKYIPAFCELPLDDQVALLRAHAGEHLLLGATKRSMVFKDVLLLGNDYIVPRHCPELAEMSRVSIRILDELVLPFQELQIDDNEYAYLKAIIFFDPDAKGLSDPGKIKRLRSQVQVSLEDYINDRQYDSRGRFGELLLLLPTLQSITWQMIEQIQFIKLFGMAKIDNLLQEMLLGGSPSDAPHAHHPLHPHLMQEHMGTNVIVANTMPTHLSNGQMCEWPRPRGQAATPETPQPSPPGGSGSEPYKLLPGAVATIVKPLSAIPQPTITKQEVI
Chain of Nuclear respiratory factor 1 (Homo sapiens) (Q16656 whole entry, looked up): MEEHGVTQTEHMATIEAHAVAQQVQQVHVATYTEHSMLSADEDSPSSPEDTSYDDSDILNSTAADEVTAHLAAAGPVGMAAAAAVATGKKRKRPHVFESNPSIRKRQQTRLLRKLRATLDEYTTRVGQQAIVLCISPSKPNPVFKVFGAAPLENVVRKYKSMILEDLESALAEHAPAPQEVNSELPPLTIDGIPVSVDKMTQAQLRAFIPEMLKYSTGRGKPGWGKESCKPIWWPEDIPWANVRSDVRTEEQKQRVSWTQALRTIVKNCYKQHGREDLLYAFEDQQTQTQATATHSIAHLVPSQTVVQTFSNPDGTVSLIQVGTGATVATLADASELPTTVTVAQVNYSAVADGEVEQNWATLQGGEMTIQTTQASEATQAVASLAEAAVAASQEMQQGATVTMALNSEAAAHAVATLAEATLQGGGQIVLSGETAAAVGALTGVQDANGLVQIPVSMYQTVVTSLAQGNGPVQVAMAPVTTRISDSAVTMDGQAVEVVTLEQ
Chain of Steroid hormone receptor ERR1 (Homo sapiens) (P11474 whole entry, looked up, the tested form may be a part): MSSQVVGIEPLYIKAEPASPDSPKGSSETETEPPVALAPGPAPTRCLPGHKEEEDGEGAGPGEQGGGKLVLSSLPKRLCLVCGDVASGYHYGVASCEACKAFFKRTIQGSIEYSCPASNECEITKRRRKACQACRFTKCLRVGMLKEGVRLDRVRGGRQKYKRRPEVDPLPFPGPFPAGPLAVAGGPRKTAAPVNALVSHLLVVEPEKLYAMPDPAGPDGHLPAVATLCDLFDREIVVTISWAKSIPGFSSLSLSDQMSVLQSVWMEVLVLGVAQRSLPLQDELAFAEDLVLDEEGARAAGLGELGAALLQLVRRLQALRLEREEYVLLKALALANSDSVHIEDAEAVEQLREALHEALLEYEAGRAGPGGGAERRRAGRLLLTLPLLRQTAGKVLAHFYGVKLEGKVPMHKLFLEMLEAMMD
Chain of Bile acid receptor (Homo sapiens) (Q96RI1 whole entry, looked up, the tested form may be a part): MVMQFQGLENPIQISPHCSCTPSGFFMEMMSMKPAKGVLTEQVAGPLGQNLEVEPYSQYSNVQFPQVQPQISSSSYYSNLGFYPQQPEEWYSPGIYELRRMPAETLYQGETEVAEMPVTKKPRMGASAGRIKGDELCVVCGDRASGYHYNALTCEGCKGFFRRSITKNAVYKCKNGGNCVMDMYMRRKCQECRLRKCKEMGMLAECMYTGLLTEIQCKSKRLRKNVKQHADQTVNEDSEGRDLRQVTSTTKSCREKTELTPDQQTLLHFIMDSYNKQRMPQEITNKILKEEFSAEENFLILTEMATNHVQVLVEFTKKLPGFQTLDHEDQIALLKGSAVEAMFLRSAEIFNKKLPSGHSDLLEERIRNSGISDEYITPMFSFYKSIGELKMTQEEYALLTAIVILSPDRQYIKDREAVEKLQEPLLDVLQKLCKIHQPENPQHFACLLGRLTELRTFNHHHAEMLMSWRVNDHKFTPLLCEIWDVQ

CCC[CH2][Sn]([Cl])([CH2]CCC)[CH2]CCC
active: [3] 0.412 µM | [4] 0.639 µM | [6] 1.24 µM | [10] 0.0336 µM
inactive: [1] | [2] | [5] | [7] | [8] | [9] | [11] | [12]

CC(O)CCO (stereo not drawn)
not listed: [5] | [6] | [7] | [15] | [16] | [17] | [18] | [19]
inactive: all other assays above

CCOc1cccc(C2(N3CCN(c4ccccc4)CC3)CCC(C)CC2)c1 (stereo not drawn)
inactive: [1] | [2] | [3] | [15] | [4] | [16] | [9] | [11] | [12]

CCC12COCN1COC2
inactive: [1] | [2] | [3] | [4] | [5] | [16] | [17] | [8] | [11] | [12]

OCCCBr
not listed: [5] | [6] | [7] | [13] | [14] | [16] | [17] | [19]
inactive: all other assays above

[O-][Cl+]O
not listed: [6] | [7] | [13] | [19]
inactive: all other assays above

COc1cc(C=O)cc2c1[C@H](COC(N)=O)[C@]1(OC(C)=O)ON2C[C@H]2[C@@H]1N2C(C)=O
inactive: [15] | [18] | [16] | [17] | [8] | [9] | [14] | [12]
active: [1] 57.3 µM | [2] 60.4 µM | [3] 0.146 µM | [4] 33.4 µM | [11] 2.77 µM

C1=Cc2cccc3cccc1c23
not listed: [5] | [6] | [7] | [15] | [16] | [17] | [18] | [19]
inactive: all other assays above

CCCCCCCCn1sccc1=O
active: [3] 16.7 µM | [15] 16.9 µM | [4] 16.5 µM | [11] 11.6 µM | [12] 16.5 µM
not listed: [6] | [10] | [13] | [17] | [18]
inactive: all other assays above

Oc1ccccc1Cl
not listed: [5] | [7] | [8] | [15] | [16] | [17] | [18] | [19]
inactive: all other assays above

Oc1ccc2ccc3cccc4ccc1c2c34
not listed: [7] | [10] | [13] | [15] | [16] | [17] | [18] | [19]
inactive: all other assays above
